Measured values taken from the supplement of paper PMC6555819.

How the values were obtained:
Assay in all cases: PBM binding z-score (relative to random genomic background probes); higher = stronger binding; sequences stand for … in GC…GCGATTGACAGCGTAGAATGAAGG
[1] = system: FXR:RXRa (NR concentration 270 nM, RXRa partner concentration 90 nM)
Outline: (§1)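 Ligand-free nuclear receptor dimers were bound for 1 h to custom Agilent 4×180K protein-binding microarrays. Detection used antibodies against each partner (one per run). Binding z-scores rest on regression-normalized fluorescence, with random background probes as the reference.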

[2] = system: LXRa:RXRa (NR concentration 270 nM, RXRa partner concentration 90 nM)
Outline: as §1

[3] = system: LXRa homodimer (NR concentration 270 nM)
Outline: as §1

[4] = system: LXRb:RXRa (NR concentration 270 nM, RXRa partner concentration 90 nM)
Outline: as §1

[5] = system: LXRb homodimer (NR concentration 270 nM)
Outline: as §1

[6] = system: PPARa:RXRa (NR concentration 270 nM, RXRa partner concentration 90 nM)
Outline: as §1

[7] = system: PPARg:RXRa (NR concentration 180 nM, RXRa partner concentration 90 nM)
Outline: as §1

[8] = system: PPARg:RXRa 270nM:90nM, anti-RXR (NR concentration 270 nM, RXRa partner concentration 90 nM)
Outline: as §1

[9] = system: PPARg:RXRa 30nM:10nM, anti-RXR (NR concentration 30 nM, RXRa partner concentration 10 nM)
Outline: as §1

[10] = system: PPARg:RXRa 90nM:30nM, anti-RXR (NR concentration 90 nM, RXRa partner concentration 30 nM)
Outline: as §1

[11] = system: PPARg:RXRa DBDmut IVT, anti-RXR (DBD mutation: RXRa K156A/R161A, NR concentration 270 nM, RXRa partner concentration 90 nM)
Outline: as §1

[12] = system: PPARg:RXRa IVT, anti-PPARg (NR concentration 270 nM, RXRa partner concentration 90 nM)
Outline: as §1

[13] = system: PPARg DBDmut:RXRa IVT, anti-PPARg (DBD mutation: PPARg1 K132A/R137A, NR concentration 270 nM, RXRa partner concentration 90 nM)
Outline: as §1

[14] = system: PPARg DBDmut IVT, anti-PPARg (DBD mutation: PPARg1 K132A/R137A, NR concentration 270 nM)
Outline: as §1

[15] = system: PPARg homodimer (NR concentration 180 nM)
Outline: as §1

[16] = system: PXR:RXRa (NR concentration 270 nM, RXRa partner concentration 90 nM)
Outline: as §1

[17] = system: PXR homodimer (NR concentration 270 nM)
Outline: as §1

[18] = system: RARa:RXR (NR concentration 270 nM, RXRa partner concentration 90 nM)
Outline: as §1

[19] = system: RARa homodimer (NR concentration 270 nM)
Outline: as §1

[20] = system: RARb:RXRa (NR concentration 270 nM, RXRa partner concentration 90 nM)
Outline: as §1

| Sequence | PBM binding z-score [1] | PBM binding z-score [2] | PBM binding z-score [3] | PBM binding z-score [4] | PBM binding z-score [5] | PBM binding z-score [6] | PBM binding z-score [7] | PBM binding z-score [8] | PBM binding z-score [9] | PBM binding z-score [10] | PBM binding z-score [11] | PBM binding z-score [12] | PBM binding z-score [13] | PBM binding z-score [14] | PBM binding z-score [15] | PBM binding z-score [16] | PBM binding z-score [17] | PBM binding z-score [18] | PBM binding z-score [19] | PBM binding z-score [20] |
| --- | --- | --- | --- | --- | --- | --- | --- | --- | --- | --- | --- | --- | --- | --- | --- | --- | --- | --- | --- | --- |
| TCATATAAGTAAAAGGTGAAAGTCGGTGTGGTAA | 1.04 | 1.71 | 0.168 | 1.8 | 0.141 | 3.59 | 3.78 | 5.58 | 5.48 | 6.35 | 3.39 | 2.38 | 0.923 | 0.618 | 1.82 | 1.24 | 0.368 | 2.22 | 1.48 | 1.83 |
| TATACAGGGTCAAACGCCAGAGTACGAATGTCGA | 7.58 | 6.35 | 3.43 | 5.2 | 3.15 | 6.3 | 7.33 | 6.79 | 3.84 | 5.94 | 2.52 | 4.64 | 3.59 | 3.04 | 3.53 | 4.49 | 0.94 | 5.61 | 0.721 | 4.45 |
| TCATATAGGTAAACGTGAAAGTCGAACGATATGA | 0.211 | 0.332 | -0.204 | 0.164 | 0.105 | 1.33 | 1.44 | 2.44 | 3.42 | 2.86 | 3.9 | 2.6 | 1.4 | 1.61 | 0.529 | 0.122 | 0.576 | 0.437 | 0.345 | 0.3 |
| CCTTACTGGTCAAGGTTATAGCACGGGTGGTACG | 0.733 | 0.968 | 0.49 | 0.767 | 0.339 | 1.43 | 0.792 | 1.03 | 0.301 | 0.959 | 0.149 | 0.857 | 0.06 | 0.0641 | 1.25 | 1.12 | 0.519 | 1.01 | 0.942 | 2.02 |
| CGAACTAGGTCATGGACAGTGAATCTCCGCACGC | 3.63 | 2.28 | 0.076 | 1.46 | -0.358 | 4.61 | 7.41 | 6.4 | 3.88 | 6.02 | 8.13 | 8.2 | 2.01 | 1.53 | 1.69 | 1.36 | -0.279 | 2.43 | 0.353 | 3.61 |
| GCAGACAGGTGAAACGCACGTAACTCAGGGTGGC | -0.552 | -0.392 | -0.524 | -0.277 | -0.898 | 0.511 | 0.771 | 0.0365 | -0.437 | -0.223 | 0.74 | 0.58 | 0.226 | -0.35 | -0.768 | -0.397 | -0.419 | -0.0418 | -0.719 | 0.539 |
| CCTACTGGGCCATCAGGTCATGGATATCAACGTT | 1.24 | 1.22 | 0.743 | 1.49 | -0.453 | 3.14 | 3.59 | 4.15 | 1.85 | 3.37 | 4.54 | 5.33 | 1.99 | 0.266 | 1.85 | 1.58 | 0.00422 | 2.45 | -0.165 | 2.31 |
| TAGCCTAGGTCATTCAGGGGCCAGTATAGAAAGC | 4.58 | 3.73 | 0.785 | 3.2 | 0.97 | 3.78 | 1.97 | 2.59 | 0.55 | 1.45 | 1.64 | 2.89 | -0.179 | 0.357 | 1.37 | 2.57 | -0.0401 | 2.74 | -0.372 | 3.79 |
| GCTGCTAGGTCAGGTTGGTCAGCTGACGGGTACG | 1.19 | 0.902 | -0.423 | 0.356 | -0.106 | 1.26 | 0.207 | 1.04 | -0.528 | 0.514 | 2.92 | 2.16 | 0.00411 | -0.207 | 1.24 | 0.407 | -0.471 | 0.946 | -0.516 | 3.17 |
| ATACCAAGGTGCTCGTGAGGTCGTTGATACTAAC | 0.689 | 0.535 | 0.19 | 0.834 | -0.238 | 0.836 | 0.126 | -0.218 | -0.413 | -0.131 | -0.245 | 0.0535 | 0.246 | 0.215 | 0.541 | 2.27 | 0.582 | 1.85 | -0.377 | 0.57 |
| GCTAGCAGGCCATTTGAGTCACTCAATGACGGGC | -0.524 | -0.643 | -0.699 | -1.05 | -0.622 | -0.463 | 0.311 | -0.7 | -0.625 | -0.728 | 0.829 | -0.00694 | -0.509 | -2.18 | -0.951 | -0.369 | -0.961 | -0.381 | -1.15 | 0.073 |
| CCTAGCAGGCCAGGGTCACTCTAGCATTTCGCTT | 1.58 | 1.43 | -0.629 | 1.71 | -0.953 | 2.59 | 0.377 | 1.19 | -0.703 | -0.00564 | 0.274 | 0.7 | -1.19 | -1.73 | 0.937 | 2.39 | -0.295 | 3.03 | -0.305 | 2.52 |
| GGAACGAGGGCAAAGTTGATAGCATCTGTCGACG | 1.45 | 0.921 | -0.231 | 1.07 | -0.272 | 4.11 | 6.65 | 7.24 | 5.84 | 7.47 | 3.97 | 4.32 | 0.506 | -0.103 | -0.0124 | 1.14 | -0.0271 | 1.56 | -0.075 | 2.37 |
| CGTCGAAGTTCAAGGTAACGTAACAGAAAGCAGC | 2.59 | 2.34 | -0.0774 | 1.38 | -0.503 | 2.51 | 1.18 | 1.48 | 0.235 | 0.847 | -0.377 | 0.326 | 0.134 | -0.191 | 0.722 | 2.28 | 0.897 | 1.5 | -0.214 | 3.38 |
